Laboratory results as given in PubChem BioAssay (NCATS).
Records with an inconclusive call do not appear. Unless noted, the call rests on the fitted dose curve; in most records, active means well fitted curve in either direction with a large enough effect (not every such curve was filed as active); inconclusive means small, poorly fitted or top-dose-only effect, or another doubt; inactive means flat fitted curve, though single readings scatter.

Columns and labels:
[1] = AP1 Signaling Pathway (AID 357); details: ME-180 AP-1-bla reporter, EGF-induced, beta-lactamase ratio, 5 h; at 17.2 µM (top of the series) unless noted;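 further: ME-180 reporter cells stimulated with EGF at its EC50 level; on the % scale 0 is the no-effect control and ±100 the full control effect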
Procedure, shortened: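 Read-out was the 460nm/530nm emission ratio (excitation 405nm) after CCF4 loading for 2.5 hours at room temperature. Cells carried an AP-1-driven beta-lactamase reporter, were stimulated with EC50 EGF plus compound for 5 hours, and AC50 values came from titrations.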

[2] = NFAT Signaling Pathway (AID 444); details: Jurkat NFAT-bla M1, carbachol, beta-lactamase ratio, 5 h; at 17.2 µM (top of the series) unless noted;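 further: carbachol stimulus at about its EC50 of 1 µM final; on the % scale 0 is the no-effect control and ±100 the full control effect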
Procedure, shortened: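 Jurkat cells with NFAT-driven β-lactamase reporter and co-expressed M1 receptor, stimulated with carbachol (final 1 uM, ~EC50), compound titration, 5 h at 37 °C. CCF4 loaded 1 h at RT; 460/530 nm ratio gave %activity and AC50.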

[3] = Stat Signaling Pathway (AID 446); details: ME-180 SIE beta-lactamase reporter, IL-6 stimulated, 5 h; at 17.2 µM (top of the series) unless noted;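 further: ME-180 cervical cancer cells given 40 pM IL-6 alongside compound; SIE-controlled beta-lactamase reporter measured as 460/530 nm FRET emission ratio; on the % scale 0 is the no-effect control and ±100 the full control effect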
Procedure, shortened: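 ME-180 cells carrying a SIE-driven beta-lactamase reporter are stimulated with 40 pM IL-6 for 5 h at 37C in the presence of compound. The 460/530 nm FRET substrate ratio is read after 2.5 h at RT. Data are normalised to 300 pM IL-6 and to 125 nM JAK inhibitor controls.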

[4] = target: Glucocorticoid receptor (Homo sapiens) (UniProt P04150); assay: GR-GFP Redistribution (AID 450;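 active means compounds whose dose series gives a full or clear partial fitted curve of increased nuclear translocation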; further: potency means the concentration at half of the fitted maximal effect)
Chain of Glucocorticoid receptor (Homo sapiens) (P04150 whole entry, looked up): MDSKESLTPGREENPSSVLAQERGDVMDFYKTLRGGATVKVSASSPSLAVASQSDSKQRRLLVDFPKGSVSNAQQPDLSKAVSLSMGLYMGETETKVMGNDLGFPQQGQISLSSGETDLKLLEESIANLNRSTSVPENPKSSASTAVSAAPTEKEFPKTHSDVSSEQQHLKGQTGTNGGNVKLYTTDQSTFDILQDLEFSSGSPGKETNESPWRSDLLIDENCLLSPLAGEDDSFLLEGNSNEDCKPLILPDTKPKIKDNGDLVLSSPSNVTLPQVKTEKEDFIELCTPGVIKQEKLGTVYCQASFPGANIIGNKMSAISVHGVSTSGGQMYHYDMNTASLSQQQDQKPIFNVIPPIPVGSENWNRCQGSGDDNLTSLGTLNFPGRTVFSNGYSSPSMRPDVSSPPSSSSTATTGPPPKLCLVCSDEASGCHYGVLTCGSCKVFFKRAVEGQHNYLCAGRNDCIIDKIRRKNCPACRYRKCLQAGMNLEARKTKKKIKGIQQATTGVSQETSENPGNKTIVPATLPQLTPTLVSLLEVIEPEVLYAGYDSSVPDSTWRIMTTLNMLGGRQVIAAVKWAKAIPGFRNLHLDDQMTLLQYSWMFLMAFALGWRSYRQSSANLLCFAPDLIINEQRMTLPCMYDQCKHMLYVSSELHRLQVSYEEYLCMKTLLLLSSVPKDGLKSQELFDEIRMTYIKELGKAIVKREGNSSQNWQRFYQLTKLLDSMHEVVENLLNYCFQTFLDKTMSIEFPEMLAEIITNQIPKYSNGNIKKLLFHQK

COc1ccc(/C(O)=C2\C(=O)C(=O)N(CCN(C)C)C2c2cccc(OC)c2OC)cc1 (stereo unspecified)
inactive: activity change, negative = inhibition [1] 10.8% | activity change, negative = inhibition [2] -5.32% | activity, negative = inhibition [3] 11.6% | Potency [4] > 20.6 µM

O=C(NC1CCS(=O)(=O)C1)N1CCCCC1 (stereo unspecified)
inactive: activity change, negative = inhibition [1] -10.9% | activity change, negative = inhibition [2] -4.07% | activity, negative = inhibition [3] 9% | Potency [4] > 20.6 µM

COc1ccccc1C1/C(=C(/O)c2ccc(C)cc2)C(=O)C(=O)N1Cc1ccco1 (stereo unspecified)
inactive: activity change, negative = inhibition [1] 12.8% | activity change, negative = inhibition [2] 15.4% | activity, negative = inhibition [3] -15.4% | Potency [4] > 20.6 µM

Clc1ccc2nc(CSc3nc4ccccc4o3)cn2c1
inactive: activity change, negative = inhibition [1] -4.14% | activity change, negative = inhibition [2] 1.67% | activity, negative = inhibition [3] -8.83% | Potency [4] > 20.6 µM

CC(C)C1Cc2c(sc3c2c(=O)n(-c2ccccc2)c2nncn32)CO1 (stereo unspecified)
inactive: activity change, negative = inhibition [1] -6.58% | activity change, negative = inhibition [2] -10.2% | activity, negative = inhibition [3] 5.31% | Potency [4] > 20.6 µM

CC(=O)NC1(C(F)(F)F)C(=O)Nc2c1c(=O)n(C)c(=O)n2C (stereo unspecified)
inactive: activity change, negative = inhibition [1] 21.1% | activity change, negative = inhibition [2] 7.97% | activity, negative = inhibition [3] 0.854% | Potency [4] > 20.6 µM

COCCNC(=O)C(C#N)c1nc2ccccc2nc1N1CCN(Cc2ccc3c(c2)OCO3)CC1 (stereo unspecified)
inactive: activity change, negative = inhibition [1] -20.2% | activity change, negative = inhibition [2] -26.8% | activity, negative = inhibition [3] 4.46% | Potency [4] > 20.6 µM

CCOC(=O)CC(=O)CSc1nnc2sc3ccccc3n12
inactive: activity change, negative = inhibition [1] 6.11% | activity change, negative = inhibition [2] -0.0909% | activity, negative = inhibition [3] 7.94% | Potency [4] > 20.6 µM

N/C(=N\S(=O)(=O)c1ccc(Cl)s1)c1ccccc1
inactive: activity change, negative = inhibition [1] -2.33% | activity change, negative = inhibition [2] -13.4% | activity, negative = inhibition [3] -9.11% | Potency [4] > 20.6 µM

Nc1[nH]nc2nc(NCc3ccccc3)c3c(c12)CCN(Cc1ccccc1)C3
inactive: activity change, negative = inhibition [1] -11.4% | activity change, negative = inhibition [2] 0.244% | activity, negative = inhibition [3] 6.86% | Potency [4] > 20.6 µM

CCCCc1cc(=O)oc2c(CN3CCCC3)c(O)ccc12
inactive: activity change, negative = inhibition [1] 9.79% | activity change, negative = inhibition [2] 2.24% | activity, negative = inhibition [3] 3.31% | Potency [4] > 20.6 µM

COc1ccc2c(c1)nc(N)n2Cc1ccccc1
inactive: activity change, negative = inhibition [1] -1.6% | activity change, negative = inhibition [2] -9.42% | activity, negative = inhibition [3] -3.55% | Potency [4] > 20.6 µM

CC1(C)Cc2nc(N)c(C(=O)NCCO)cc2CO1
inactive: activity change, negative = inhibition [1] 8.22% | activity change, negative = inhibition [2] 3.25% | activity, negative = inhibition [3] 9.02% | Potency [4] > 20.6 µM

CCOC(=O)C1CCN(c2ncnc3c2cnn3-c2ccc(OC)cc2)CC1
inactive: activity change, negative = inhibition [1] 4.62% | activity change, negative = inhibition [2] -5.45% | activity, negative = inhibition [3] 1.28% | Potency [4] > 20.6 µM

Cc1nnc(SCC(=O)N2CCOCC2)c2ccccc12
inactive: activity change, negative = inhibition [1] -1.59% | activity change, negative = inhibition [2] 3.16% | activity, negative = inhibition [3] 2.48% | Potency [4] > 20.6 µM

CSc1sc(C(=O)O)c2c1C(=O)CCC2
inactive: activity change, negative = inhibition [1] 12.2% | activity change, negative = inhibition [2] -0.427% | activity, negative = inhibition [3] 3.35% | Potency [4] > 20.6 µM

COCCN(CCOC)C(=O)C12CCC(C)(C(=O)C1)C2(C)C (stereo unspecified)
inactive: activity change, negative = inhibition [1] 9.52% | activity change, negative = inhibition [2] 8.02% | activity, negative = inhibition [3] 3.59% | Potency [4] > 20.6 µM

COc1cccc(C2CC(c3ccccc3Cl)n3nc(N)nc3N2)c1 (stereo unspecified)
inactive: activity change, negative = inhibition [1] -5.25% | activity change, negative = inhibition [2] -4.65% | activity, negative = inhibition [3] -3.07% | Potency [4] > 20.6 µM

Oc1c(C=NCc2ccncc2)sc2ccccc12
inactive: activity change, negative = inhibition [1] -15.7% | activity change, negative = inhibition [2] -6.22% | activity, negative = inhibition [3] -1.25% | Potency [4] > 20.6 µM

CC(C)CNc1nc2c(c(=O)n(C)c(=O)n2C)n1Cc1cccc(Br)c1
inactive: activity change, negative = inhibition [1] -13.5% | activity change, negative = inhibition [2] -2.14% | activity, negative = inhibition [3] -18.2% | Potency [4] > 20.6 µM

COc1cc(=O)n2c(-c3ccccc3)csc2n1
inactive: activity change, negative = inhibition [1] 6.57% | activity change, negative = inhibition [2] 0.0134% | activity, negative = inhibition [3] 8.66% | Potency [4] > 20.6 µM

O=C1C(=O)N(Cc2cccnc2)C(c2ccccn2)/C1=C(/O)c1ccc(F)cc1 (stereo unspecified)
inactive: activity change, negative = inhibition [1] 10.7% | activity change, negative = inhibition [2] 3.79% | activity, negative = inhibition [3] 0.323% | Potency [4] > 20.6 µM

Cc1c(C2CC(=O)N(c3ccccc3)C2=O)[nH]n(-c2ccccc2)c1=O (stereo unspecified)
inactive: activity change, negative = inhibition [1] -2.21% | activity change, negative = inhibition [2] -3.65% | activity, negative = inhibition [3] 1.65% | Potency [4] > 20.6 µM

CCCCOc1ccc(C)cc1CN(CCO)CCO
inactive: activity change, negative = inhibition [1] 27.9% | activity change, negative = inhibition [2] -9.6% | activity, negative = inhibition [3] 5.48% | Potency [4] > 20.6 µM
